VCAM1 TNFa pot: TNF alpha stimulated VCAM1 expression potentiation; AID 808; 93,000 compounds, 0.19% hits; HUVEC TNFa-stimulated VCAM-1 immunofluorescence, high-content imaging; scaled per plate to unstimulated/TNFa-only wells; activation, % at 2 µM;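 active = activation above the screen mean plus 3 SD, with well images confirming the hit on visual review, cut at about 28% in these data, passing the limit was not always enough; inconclusive = activation above that limit but images do not confirm it; inactive = activation not above that limit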;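 note: signal is the number of cytoplasmic VCAM-1 stained grains per positive cell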
VCAM1 pot confirm: enhancers of VCAM1 induction in HUVEC – imaging, triplicate retest, confirmation | AID 1034 | shares compounds with VCAM1 TNFa pot | 230 tested, under 10 active | activation, % at 2 µM | HUVEC TNFa-stimulated VCAM-1 immunofluorescence imaging;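 active = activation above 30% in triplicate retests at 2 µM, then confirmed by visual review of the well images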
A number is an active result; 0 = inactive; ? = inconclusive. The full list was thinned out, with hits kept by preference.

SMILES	VCAM1 TNFa pot	others
CCOC(=O)c1ccccc1NC(=O)CSc1nnc(COc2ccccc2C)n1C	0
CCOc1cc(N2CCOCC2)c(OCC)cc1NC(=O)CC12CC3CC(CC(C3)C1)C2	0
CC(C)(C)S(=O)c1cccs1 (stereo not drawn)	0
COC(=O)c1ccccc1NC(NC(=O)c1ccco1)C(=O)c1ccc(C)cc1 (stereo not drawn)	0
Cc1ccc(Cc2nnc3n(-c4ccccc4)nc(C(=O)c4ccccc4)n3c2=O)cc1	0
CCCCOc1ccc(NC(=O)CSc2nnnn2C)cc1	0
Cc1cc(C)c(-c2cc(NC(=O)CSc3n[nH]c(N)n3)n(-c3ccccc3)n2)cc1C	0
CC(=O)c1cccc(N(CC(=O)O)S(C)(=O)=O)c1	0
CCN(CC)CC(C)OC(=O)COc1ccc(OC)cc1 (stereo not drawn)	0
COc1ccccc1OCC(=O)Nc1ccc(C(N)=O)cc1	51	VCAM1 pot confirm=0
Cc1ccc(N=C(c2cccs2)N2CCOCC2)cc1	0
CC1=CC(C)(C(Cl)Cl)C(C)=CC1=O (stereo not drawn)	0
COc1ccc(C(=O)Nc2nc3ccccc3[nH]2)cc1OC	0
N#Cc1cc(Oc2ccccc2)c(-n2nnc3ccccc32)cc1C#N	0
COc1cc2[nH]cc(C(=O)NCc3cccs3)c(=O)c2cc1OC	0
CCCCN(C)C(=O)C1CCC(=O)N(c2cc(OC)c(OC)c(OC)c2)C1c1ccc(OC)cc1 (stereo not drawn)	0
CCOC(=O)C1=C(O)/C(=C/c2ccc(C)o2)SC1=NC(=O)c1ccccc1C	0
N#Cc1ccc(-n2c(-c3ccccc3)nnc2-c2ccccc2)cc1C#N	52	VCAM1 pot confirm=0
COc1ccc(C(=O)Nn2c(C)nnc2-n2nc(C)cc2C)cc1OC	43	VCAM1 pot confirm=0
COc1ccccc1-c1nnc(SC2CCc3ccccc3NC2=O)s1 (stereo not drawn)	0
Cc1ccc(-c2nnc3sc(CCc4ccccc4)nn23)cc1	0
O=C(CSc1nnc(Cc2cccs2)n1-c1ccccc1)NCc1ccc2c(c1)OCO2	0
O=C(NCCCCNC(=O)c1cccnc1)c1cccnc1	?	VCAM1 pot confirm=0
Cc1ccc2c(c1)-c1ccccc1S(=O)(=O)N2	32	VCAM1 pot confirm=0
CC(C)(C)NC(=O)C(=O)NNC(=O)C12CC3CC(CC(C3)C1)C2	0
SMILES	VCAM1 TNFa pot	others
Cn1nc(C(=O)NCC2CCCO2)c2ccccc2c1=O (stereo not drawn)	0
CC1(C)N=C(/C=N/O)CN1O	0
COc1ccc(CSc2nc3ccccc3[nH]2)cc1	0
COc1ccc(CNC(=O)Oc2ccccc2)cc1Cl	0
COc1cc(NC(=O)NCCN2CCN(c3ccc(Cl)cc3)CC2)ccc1C	0
CC(NC(=O)C1CCCN(C(=O)N(C)C)C1)c1ccccc1 (stereo not drawn)	65.9	VCAM1 pot confirm=0
COc1ccccc1/C=N/Nc1nccnc1Cl	0
O=C(Nc1ccc(N2CCCC2)c(Cl)c1)c1cccnc1	0
COc1ccc(C(C)(C)C)cc1S(=O)(=O)N1CCN(C)CC1	0
CC(C)(C)n1[nH]c2c3c(ccc2c1=O)C(=O)c1ccccc1C3=O	37	VCAM1 pot confirm=0
COc1nn(C(C)C(=O)N2N=C(C(F)F)CC2(O)C(F)F)cc1[N+](=O)[O-] (stereo not drawn)	0
CN(C(=O)CSc1nc(-c2ccccc2)cn1N)C(c1ccccc1)c1ccccc1	0
CCN(CCNC(=O)C1CCCN(S(=O)(=O)CC)C1)c1ccccc1 (stereo not drawn)	0
O=C(c1ccc(-n2cnnn2)cc1)N1CCCCC1	0
CN1CCCCc2c1[nH]c1ccccc1c2=O	0
O=C1CC(N2CCOCC2)C(=O)N1c1ccc2c(c1)OCO2 (stereo not drawn)	0
CC1CC(C)CN(c2nc3c(c(=O)n(C)c(=O)n3C)n2C)C1 (stereo not drawn)	0
CCCc1ccc(-c2cc(NC(=O)CSc3n[nH]c(N)n3)n(-c3ccccc3)n2)cc1	0
Cc1cc(C)c(OCC(=O)Nc2cccc(O)c2)cc1C	0
COc1cc2cc(Br)cc(Br)c2nc1C	0
CCn1cc(C(=O)N=c2sc3ccccc3n2C)c(=O)c2ccc(C)nc21	0
CCOC(=O)c1sc2nccc(N(C)C)c2c1N=CNOCc1c(F)cccc1Cl	0
COc1ccc(CN(C(=O)CNC(=O)c2ccco2)C(C(=O)NC2CCCC2)c2ccco2)cc1 (stereo not drawn)	0
CCc1c(C)nc(SC)n(CC#N)c1=O	0
CCOC(=O)C(NC(C)=O)(N1CCc2ccccc2C1)C(F)(F)F (stereo not drawn)	0
SMILES	VCAM1 TNFa pot	others
Cc1ccc(NC(=O)COC(=O)c2ccn(C)n2)cc1	?	VCAM1 pot confirm=0
N/C(=N\OC(=O)c1ccc(Br)cc1)c1ccccc1	58	VCAM1 pot confirm=0
Cc1ccc(S(=O)(=O)NCC(c2ccccc2)N2CCN(CCC#N)CC2)cc1 (stereo not drawn)	0
CCOc1ccc(Br)cc1S(=O)(=O)Nc1ccccc1N1CCOCC1	92	VCAM1 pot confirm=0
CCOC(=O)c1ccc(NC(=O)COc2cc(=O)n(CC)c3ccccc23)cc1	0
O=C(NCCCNC(=O)c1ccco1)c1ccco1	0
CN1CCN(S(=O)(=O)c2ccc(Sc3nnc(-c4cccs4)n3-c3ccccc3)nc2)CC1	59	VCAM1 pot confirm=0

Compound activity (PubChem BioAssay)
